# Measured values as given in PubChem BioAssay AID1159580 (chemical genetic matrix, 2015).
# “And” between values parts separate entries of the source, which are not always exact repeats. Equal values may be shown once. The whole screen tested about 5,500 compounds, of which about 2,000 (36%) were called active. About 18% were inconclusive and are not listed. Cut-off read from the data, not from the text of the source: active = normalized growth mostly below about 0.91 (no sharp cut-off); inconclusive = no clear call, values can overlap the other calls; inactive = mostly above about 0.92. Some of the results follow. Some compounds were tested as several samples or in several runs, with calls that do not always agree.
# Experiment: chemical genetic growth profiling, strain panel (AID 1159580);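 note: tested at 20 µM; growth read once vehicle control cultures reached saturation at 30 °C; 1 = growth at the plate median or of vehicle wells; lower values mean less growth of the strain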
# Conditions: S. cerevisiae deletion strains, growth OD
smiles,measurement,setting,value
Cc1cc2c(C(C)C)c(O)c(O)c(C=O)c2c(O)c1-c1c(C)cc2c(C(C)C)c(O)c(O)c(C=O)c2c1O,normalized growth,"locus YAL013W, strain DEP1, stronger effect = lower value",0.328 (active) and 0.919 (inactive)
same,normalized growth,"locus YAL021C, strain ccr4, stronger effect = lower value",0.423 (active) and 0.368 (active)
same,normalized growth,"locus YAL026C, strain drs2, stronger effect = lower value",0.446 (active) and 0.519 (active)
same,normalized growth,"locus YAL030W, strain snc1, stronger effect = lower value",0.842 (active) and 0.874 (active)
same,normalized growth,"locus YBL061C, strain skt5, stronger effect = lower value",0.762 (active) and 0.747 (active)
same,normalized growth,"locus YBR009C, strain hhf1, stronger effect = lower value",0.779 (active) and 0.854 (active)
same,normalized growth,"locus YBR021W, strain FUR4, stronger effect = lower value",0.953 (inactive) and 0.977 (inactive)
same,normalized growth,"locus YBR023C, strain chs3, stronger effect = lower value",0.715 (active) and 0.692 (active)
same,normalized growth,"locus YBR171W, strain sec66, stronger effect = lower value",0.862 (active) and 0.922 (inactive)
same,normalized growth,"locus YBR229C, strain ROT2, stronger effect = lower value",0.936 (inactive) and 0.948 (inactive)
same,normalized growth,"locus YBR231C, strain swc5, stronger effect = lower value",0.637 (active) and 0.64 (active)
same,normalized growth,"locus YBR279W, strain paf1, stronger effect = lower value",0.778 (active) and 0.751 (active)
same,normalized growth,"locus YCL011C, strain gbp2, stronger effect = lower value",0.819 (active) and 0.854 (active)
same,normalized growth,"locus YCL016C, strain dcc1, stronger effect = lower value",0.842 (active) and 0.831 (active)
same,normalized growth,"locus YCL029C, strain bik1, stronger effect = lower value",0.798 (active) and 0.939 (inactive)
same,normalized growth,"locus YCL061C, strain MRC1, stronger effect = lower value",0.845 (active)
same,normalized growth,"locus YCL069W, strain vba3, stronger effect = lower value",0.813 (active) and 0.879 (active)
same,normalized growth,"locus YCR088W, strain abp1, stronger effect = lower value",0.842 (active) and 0.919 (active)
same,normalized growth,"locus YDL005C, strain med2, stronger effect = lower value",0.971 (inactive)
same,normalized growth,"locus YDL035C, strain GPR1, stronger effect = lower value",0.662 (active) and 0.799 (active)
same,normalized growth,"locus YDL040C, strain nat1, stronger effect = lower value",0.943 (inactive) and 0.953 (inactive)
same,normalized growth,"locus YDL074C, strain BRE1, stronger effect = lower value",0.589 (active) and 0.751 (active)
same,normalized growth,"locus YDL101C, strain DUN1, stronger effect = lower value",0.742 (active) and 0.847 (active)
same,normalized growth,"locus YDL134C, strain PPH21, stronger effect = lower value",0.738 (active) and 0.848 (active)
same,normalized growth,"locus YDL185W, strain tfp1, stronger effect = lower value",0.926 (inactive) and 0.966 (inactive)
same,normalized growth,"locus YDL192W, strain arf1, stronger effect = lower value",0.689 (active) and 0.978 (inactive)
same,normalized growth,"locus YDR001C, strain nth1, stronger effect = lower value",0.881 (active) and 0.925 (inactive)
same,normalized growth,"locus YDR069C, strain doa4, stronger effect = lower value",0.53 (active) and 0.604 (active)
same,normalized growth,"locus YDR101C, strain arx1, stronger effect = lower value",0.849 (active) and 0.943 (inactive)
same,normalized growth,"locus YDR137W, strain rgp1, stronger effect = lower value",0.161 (active) and 0.167 (active)
same,normalized growth,"locus YDR150W, strain NUM1, stronger effect = lower value",0.785 (active) and 0.912 (inactive)
same,normalized growth,"locus YDR159W, strain sac3, stronger effect = lower value",0.653 (active) and 0.717 (active)
same,normalized growth,"locus YDR162C, strain NBP2, stronger effect = lower value",0.342 (active) and 0.819 (active)
same,normalized growth,"locus YDR195W, strain ref2",0.84 (active) and 0.864 (inactive)
same,normalized growth,"locus YDR297W, strain sur2, stronger effect = lower value",0.79 (active) and 0.863 (active)
same,normalized growth,"locus YDR318W, strain mcm21, stronger effect = lower value",0.847 (active) and 0.965 (inactive)
same,normalized growth,"locus YDR334W, strain swr1, stronger effect = lower value",0.477 (active) and 0.674 (active)
same,normalized growth,"locus YDR335W, strain msn5, stronger effect = lower value",0.677 (active) and 0.769 (active)
same,normalized growth,"locus YDR388W, stronger effect = lower value",0.793 (active) and 0.972 (inactive)
same,normalized growth,"locus YDR392W, strain spt3, stronger effect = lower value",0.56 (active) and 0.438 (active)
same,normalized growth,"locus YDR502C, strain sam2, stronger effect = lower value",0.769 (active) and 0.937 (inactive)
same,normalized growth,"locus YEL003W, strain gim4, stronger effect = lower value",0.761 (active) and 0.805 (active)
same,normalized growth,"locus YEL037C, strain rad23, stronger effect = lower value",0.786 (active) and 0.813 (active)
same,normalized growth,"locus YEL061C, strain CIN8 (second series), stronger effect = lower value",0.814 (active) and 0.916 (inactive)
same,normalized growth,"locus YEL061C, strain CIN8, stronger effect = lower value",0.777 (active) and 0.853 (active)
same,normalized growth,"locus YER015W, strain faa2, stronger effect = lower value",0.649 (active) and 0.698 (active)
same,normalized growth,"locus YER016W, strain bim1, stronger effect = lower value",0.849 (active) and 0.883 (active)
same,normalized growth,"locus YER110C, stronger effect = lower value",0.943 (inactive) and 1.02 (inactive)
same,normalized growth,"locus YER111C, strain swi4, stronger effect = lower value",0.456 (active) and 0.668 (active)
same,normalized growth,"locus YER155C, strain BEM2 (second series), stronger effect = lower value",0.674 (active) and 0.758 (active)
same,normalized growth,"locus YER155C, strain BEM2, stronger effect = lower value",0.865 (active) and 0.912 (active)
same,normalized growth,"locus YER167W, strain BCK2, stronger effect = lower value",0.83 (active) and 0.895 (active)
same,normalized growth,"locus YFR010W, strain ubp6, stronger effect = lower value",0.644 (active) and 0.732 (active)
same,normalized growth,"locus YGL078C, strain dbp3, stronger effect = lower value",0.976 (inactive) and 1.01 (inactive)
same,normalized growth,"locus YGL086W, strain mad1, stronger effect = lower value",0.937 (inactive)
same,normalized growth,"locus YGL167C, strain pmr1, stronger effect = lower value",0.868 (active) and 0.833 (active)
same,normalized growth,"locus YGL173C, strain kem1, stronger effect = lower value",0.564 (active) and 0.591 (active)
same,normalized growth,"locus YGL227W, strain vid30, stronger effect = lower value",0.953 (inactive) and 0.989 (inactive)
same,normalized growth,"locus YGL240W, strain doc1, stronger effect = lower value",0.892 (inactive) and 0.952 (inactive)
same,normalized growth,"locus YGL248W, strain PDE1, stronger effect = lower value",0.764 (active) and 0.805 (active)
same,normalized growth,"locus YGL253W, strain hxk2, stronger effect = lower value",0.629 (active) and 0.698 (active)
same,normalized growth,"locus YGR078C, strain PAC10, stronger effect = lower value",0.776 (active)
same,normalized growth,"locus YGR135W, strain pre9, stronger effect = lower value",0.821 (active) and 0.901 (inactive)
same,normalized growth,"locus YGR229C, strain SMI1, stronger effect = lower value",0.126 (active)
same,normalized growth,"locus YGR252W, strain gcn5, stronger effect = lower value",0.806 (inactive) and 0.95 (inactive)
same,normalized growth,"locus YHR013C, strain ard1, stronger effect = lower value",0.651 (active) and 0.608 (active)
same,normalized growth,"locus YHR027C, strain rpn1, stronger effect = lower value",0.56 (active) and 0.593 (active)
same,normalized growth,"locus YHR030C, strain SLT2, stronger effect = lower value",0.64 (active) and 0.992 (inactive) and 0.854 (active)
same,normalized growth,"locus YHR079C, strain IRE1 (second series), stronger effect = lower value",0.841 (active) and 0.953 (inactive)
same,normalized growth,"locus YHR079C, strain IRE1, stronger effect = lower value",1.01 (inactive)
same,normalized growth,"locus YHR094C, strain hxt1, stronger effect = lower value",0.979 (inactive) and 1 (inactive)
same,normalized growth,"locus YHR129C, strain ARP1, stronger effect = lower value",0.731 (active) and 0.811 (active)
same,normalized growth,"locus YHR142W, strain chs7, stronger effect = lower value",0.537 (active) and 0.619 (active)
same,normalized growth,"locus YHR200W, strain rpn10, stronger effect = lower value",0.876 (active) and 0.977 (inactive)
same,normalized growth,"locus YIL066C, strain RNR3, stronger effect = lower value",0.6 (active) and 0.744 (active)
same,normalized growth,"locus YIL073C, strain SPO22, stronger effect = lower value",0.421 (active) and 0.743 (inactive)
same,normalized growth,"locus YIL125W, strain kgd1, stronger effect = lower value",1.05 (inactive) and 0.996 (inactive)
same,normalized growth,"locus YIR030C, strain dcg1, stronger effect = lower value",0.89 (active) and 0.994 (inactive)
same,normalized growth,"locus YJL092W, strain hpr5, stronger effect = lower value",0.799 (active) and 0.852 (active)
same,normalized growth,"locus YJL095W, strain BCK1 (second series), stronger effect = lower value",0.644 (active) and 0.629 (active)
same,normalized growth,"locus YJL095W, strain BCK1, stronger effect = lower value",0.534 (active) and 0.961 (inactive) and 0.744 (active)
same,normalized growth,"locus YJL115W, strain asf1, stronger effect = lower value",0.794 (active) and 0.86 (active)
same,normalized growth,"locus YJL129C, strain trk1, stronger effect = lower value",0.897 (inactive) and 0.937 (inactive)
same,normalized growth,"locus YJL134W, strain LCB3, stronger effect = lower value",0.875 (active) and 0.934 (inactive)
same,normalized growth,"locus YJL154C, strain vps35, stronger effect = lower value",0.857 (active) and 0.853 (active)
same,normalized growth,"locus YJL164C, strain tpk1, stronger effect = lower value",0.774 (active) and 0.762 (active)
same,normalized growth,"locus YJL166W, strain qcr8, stronger effect = lower value",0.75 (active) and 0.82 (active)
same,normalized growth,"locus YJL168C, strain set2, stronger effect = lower value",0.935 (inactive) and 0.981 (inactive)
same,normalized growth,"locus YJL187C, strain SWE1 (second series), stronger effect = lower value",0.553 (active) and 0.71 (active)
same,normalized growth,"locus YJL187C, strain SWE1, stronger effect = lower value",0.804 (active)
same,normalized growth,"locus YJR043C, strain POL32, stronger effect = lower value",0.594 (active) and 0.749 (active)
